Compound activity from PubChem.
GCN5L2 inh: inhibitors of human GCN5L2 histone acetyltransferase | Q92830 | GCN5L2 HAT assay, ThioGlo1 CoA-SH fluorescence | Potency, µM (series often up to 58.9 µM), for the others: at the top dose activity change, negative = inhibition, hits mostly inhibitors | 390,000 tested, 0.21% active; also: potency is read from the fitted curve at half-maximal effect; % is scaled to controls: 0 for no effect and ±100 for the full control effect
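Enzyme at 20nM final was mixed with library compounds for 15 min at room temperature. Peptide H3(1-25) at 75uM, acetyl-CoA at 70uM and ThioGlo1 at 50uM were then added. Plates were read immediately and after 20 min (Ex340nm/Em540nm).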
PI5P4Ka inh: blocks human PI5P4K alpha kinase activity | max response, % | 330,000 tested, 1.2% active | PI5P4Kalpha enzyme, ADP-Glo luminescence, 60 min; hits give low values | P48426; active = max response of -50% or lower; inconclusive = between -30% and -50%; inactive = -30% or higher; also: value at the top dose of about 77 µM; % is scaled to controls: 0 for no effect and ±100 for the full control effect
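Reactions run in 0.038 M HEPES pH 7.4, 0.28 mM EGTA, 0.1% CHAPS and 5% DMSO, with PI5P4Kalpha, substrate, compound and 5 microM ATP final, one hour at room temperature. Readout is ADP-Glo luminescence.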
HP1b chromo inh: HP1-beta chromodomain-methylated histone interaction inhibition; P83916; AlphaScreen HP1-beta / biotin-H3K9me3 peptide binding; Potency, µM (top dose mostly 114 µM), for the others: top-dose activity change, negative = inhibition, actives largely listed as inhibitors; 390,000 tested, 0.56% active; AID 540317; also: potency is read from the fitted curve at half-maximal effect; nearly all actives have a fitted effect of over 70% in size
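HP1-beta protein (50 nM final) preincubated 30 min at room temperature with biotinylated H3(1-18)K9me3 peptide (50 nM) in PBS pH 7.4, 0.01% Tween-20, then compound added for 30 min. AlphaScreen streptavidin donor/nickel chelate acceptor beads (10 ug/mL final), 30 min dark, luminescence read.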
PLK1 PBD block: blocks phosphopeptide binding to human PLK1 polo-box domain; P53350; 360,000 tested, 2.8% active; AID 720504; Potency, µM, for the others: max response, negative = inhibition, most hits filed as inhibitors; Plk1 PBD binding of FITC phosphopeptide, fluorescence polarization; also: potency is read from the fitted curve at half-maximal effect; series mostly up to about 57 µM; % is scaled to controls: 0 for no effect and ±100 for the full control effect; nearly all actives have a fitted effect of over 65% in size
BAZ2B block: BAZ2B (human) inhibition; Q9UIF8; AlphaScreen BAZ2B-H3K14Ac peptide displacement; Potency, µM (highest dose often 114 µM), without a hit: top-dose activity change, negative = inhibition, usual class: inhibitors; 360,000 tested, 4.4% active; AID 504333; also: potency is read from the fitted curve at half-maximal effect; % is scaled to controls: 0 for no effect and ±100 for the full control effect; nearly all actives have a fitted effect of over 60% in size
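AlphaScreen luminescence quantifies BAZ2B engagement of H3K14Ac peptide; the protein and biotinylated peptide are both at 50 nM final, buffer PBS pH 7.4 with 0.01% Tween-20, all steps at room temperature.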
JMJD2A Tudor: blocks the human JMJD2A Tudor domain | AlphaScreen JMJD2A-Tudor / H3K4me3 peptide binding | Potency, µM (doses to about 114 µM), for the others: at the highest dose activity change, negative = inhibition, hits mostly inhibitors | 390,000 tested, 4.4% active | AID 504339; also: potency is read from the fitted curve at half-maximal effect; % is scaled to controls: 0 for no effect and ±100 for the full control effect; nearly all actives have a fitted effect of over 50% in size
Target sequence (O75164 whole entry, looked up, the tested form may be a part): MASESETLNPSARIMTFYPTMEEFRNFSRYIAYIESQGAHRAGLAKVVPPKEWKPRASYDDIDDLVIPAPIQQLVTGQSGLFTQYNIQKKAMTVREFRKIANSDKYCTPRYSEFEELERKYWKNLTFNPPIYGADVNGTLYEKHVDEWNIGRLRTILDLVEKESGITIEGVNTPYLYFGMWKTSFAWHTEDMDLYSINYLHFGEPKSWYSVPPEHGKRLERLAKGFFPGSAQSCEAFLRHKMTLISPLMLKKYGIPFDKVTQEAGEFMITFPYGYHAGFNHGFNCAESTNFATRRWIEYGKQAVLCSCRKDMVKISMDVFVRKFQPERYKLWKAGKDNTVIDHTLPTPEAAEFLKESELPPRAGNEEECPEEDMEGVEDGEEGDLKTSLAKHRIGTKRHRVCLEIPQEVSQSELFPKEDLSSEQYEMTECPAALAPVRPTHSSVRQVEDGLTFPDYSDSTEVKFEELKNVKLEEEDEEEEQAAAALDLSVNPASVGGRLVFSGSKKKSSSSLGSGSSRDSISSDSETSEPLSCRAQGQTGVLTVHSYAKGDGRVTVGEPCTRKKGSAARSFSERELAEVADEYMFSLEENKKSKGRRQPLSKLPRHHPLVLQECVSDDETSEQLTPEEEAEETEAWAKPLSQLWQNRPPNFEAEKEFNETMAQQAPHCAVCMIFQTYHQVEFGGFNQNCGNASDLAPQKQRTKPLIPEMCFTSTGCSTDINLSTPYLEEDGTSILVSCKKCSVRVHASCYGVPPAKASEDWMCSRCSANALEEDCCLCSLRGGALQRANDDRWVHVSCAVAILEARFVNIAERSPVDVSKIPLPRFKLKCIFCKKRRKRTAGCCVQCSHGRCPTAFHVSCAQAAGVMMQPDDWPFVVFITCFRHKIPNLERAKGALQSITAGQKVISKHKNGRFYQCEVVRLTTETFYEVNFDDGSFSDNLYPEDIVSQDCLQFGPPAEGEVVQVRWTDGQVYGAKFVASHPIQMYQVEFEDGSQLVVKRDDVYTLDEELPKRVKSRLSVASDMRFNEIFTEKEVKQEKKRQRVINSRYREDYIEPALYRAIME
An asterisk follows results filed as active; [ ] = remark or other dose. A selection: hits, their analogues and other compounds. The true share with any hit is near 7%. Unless noted, calls follow the shape of the dose curve; as a rule, active = well fitted curve in the direction sought with a large enough effect; inconclusive = small, poorly fitted or top-dose-only effect, or another doubt; inactive = no such curve, though single readings can be large; an effect the other way counts as inactive or inconclusive.

Results for Cc1c(Cc2ccccc2)c(=O)oc2cc(OCc3ccc(C(=O)O)cc3)ccc12 ?
GCN5L2 inh: 0%; PI5P4Ka inh: 1; HP1b chromo inh: 22%; PLK1 PBD block: 21µM*; BAZ2B block: inconclusive; JMJD2A Tudor: -27%

What do the screens show for `N[C@@H](CCCCP(=O)(O)O)C(=O)O`?
GCN5L2 inh: -5%

Results for CN1[C@@H]2CC[C@H]1CC(OC(c1ccc(F)cc1)c1ccc(F)cc1)C2 (stereo partly specified) ?
GCN5L2 inh: -6%

What do the screens show for `OC[C@@H](O)[C@H]1O[C@@H]2OC(C(Cl)(Cl)Cl)O[C@H]2[C@H]1O` (stereo partly specified)?
GCN5L2 inh: 2%

How did Cc1ccnc(-n2c(C)cc(C=C3C(=O)N(C)C(=S)N(C)C3=O)c2C)c1 do in these assays?
GCN5L2 inh: -3%; PI5P4Ka inh: inconclusive; HP1b chromo inh: inconclusive; PLK1 PBD block: 1.2µM*; BAZ2B block: inconclusive; JMJD2A Tudor: inconclusive

How did CCN(CC)c1ccc(/C=C2/C(=O)NC(=O)N(Cc3ccco3)C2=O)cc1 do in these assays?
GCN5L2 inh: 1%; PI5P4Ka inh: -73*; HP1b chromo inh: -14%; PLK1 PBD block: inconclusive; BAZ2B block: 40µM*; JMJD2A Tudor: inconclusive

Results for Cc1ccc(N=Cc2c(O)n(C)c(=O)n(C)c2=O)cc1 ?
GCN5L2 inh: -9%; PI5P4Ka inh: 2; HP1b chromo inh: 41%; PLK1 PBD block: 2%; BAZ2B block: -12%; JMJD2A Tudor: 2%

Results for COc1ccc2[nH]cc(CCN=C(N)N)c2c1 ?
GCN5L2 inh: -5%; PI5P4Ka inh: 4; HP1b chromo inh: 32%; PLK1 PBD block: -6%; BAZ2B block: inconclusive; JMJD2A Tudor: -7%

How did Cc1[nH]nc2ccc(-c3cncc(OC[C@@H](N)Cc4c[nH]c5ccccc45)c3)cc12 do in these assays?
PI5P4Ka inh: -10; HP1b chromo inh: -36%; PLK1 PBD block: -14%; JMJD2A Tudor: 35µM*

Results for CCC(=O)CCCCC[C@@H]1NC(=O)[C@H]2CCCCN2C(=O)[C@H]([C@@H](C)CC)NC(=O)[C@H](Cc2cn(OC)c3ccccc23)NC1=O ?
GCN5L2 inh: -22%

Results for CN(C)C1C(=O)C(C(N)=O)=C(O)[C@@]2(O)C(=O)C3=C(O)c4c(O)cccc4[C@](C)(O)C3C(O)C12 (stereo partly specified) ?
GCN5L2 inh: -29%

How did C/C(=C/CCC(C)[C@H]1CC[C@@]2(C)C3=C(CC[C@]12C)[C@@]1(C)CCC(=O)C(C)(C)[C@@H]1CC3)C(=O)O (stereo partly specified) do in these assays?
GCN5L2 inh: inconclusive; PI5P4Ka inh: 0; HP1b chromo inh: 10%; PLK1 PBD block: 13µM*; BAZ2B block: inconclusive; JMJD2A Tudor: 63µM*

Results for CCn1nc(/C=C/c2ccccc2)nc2c(=O)n(C)c(=O)nc1-2 ?
GCN5L2 inh: -2%; PI5P4Ka inh: 0; HP1b chromo inh: 2%; PLK1 PBD block: 24µM*; BAZ2B block: -1%; JMJD2A Tudor: -31%

Results for C=CCN1CCc2cccc3c2[C@H]1Cc1ccc(O)c(O)c1-3 ?
GCN5L2 inh: inconclusive; PI5P4Ka inh: -11; HP1b chromo inh: 35µM*; PLK1 PBD block: 38µM*; BAZ2B block: inconclusive; JMJD2A Tudor: 16µM*

Results for CCOP(=S)(OCC)Oc1cc(C)oc(=O)c1Cl ?
GCN5L2 inh: inconclusive; PI5P4Ka inh: -24; HP1b chromo inh: -9%; PLK1 PBD block: 4.7µM*; BAZ2B block: 56µM*; JMJD2A Tudor: 20µM*

How did Cc1cc(OCC(=O)NCc2cccnc2)c2c3c(c(=O)oc2c1)CCCC3 do in these assays?
GCN5L2 inh: -2%; PI5P4Ka inh: 9; HP1b chromo inh: 22%; PLK1 PBD block: -1%; BAZ2B block: -23%; JMJD2A Tudor: -16%

How did Cn1ccnc1P(=S)(c1nccn1C)c1nccn1C do in these assays?
GCN5L2 inh: -5%; HP1b chromo inh: 4%; PLK1 PBD block: -3%; BAZ2B block: inconclusive; JMJD2A Tudor: 32µM*

What do the screens show for `O=C(O)c1ccccc1SSc1ccccc1C(=O)O`?
GCN5L2 inh: -16%; PI5P4Ka inh: -1; HP1b chromo inh: 56%; PLK1 PBD block: 12µM*; BAZ2B block: -4%; JMJD2A Tudor: 2%

What do the screens show for `COc1cc2[nH]c(=O)n(-c3ccccc3)c(=O)c2cc1OC`?
GCN5L2 inh: -18%; PI5P4Ka inh: 1; HP1b chromo inh: 59%; PLK1 PBD block: -14%; BAZ2B block: 2%; JMJD2A Tudor: -21%

What do the screens show for `COc1ccc(/C=C/C=C2C(=O)NC(=S)NC2=O)cc1`?
PI5P4Ka inh: -50*; HP1b chromo inh: -26%; PLK1 PBD block: 0.53µM*; JMJD2A Tudor: -31%

Results for CCCC(C)c1nnc(NC(=O)CCS(=O)(=O)c2ccccc2)s1 (stereo unspecified) ?
GCN5L2 inh: -3%; PI5P4Ka inh: -22; HP1b chromo inh: inconclusive; PLK1 PBD block: 4.7µM*; BAZ2B block: inconclusive; JMJD2A Tudor: 50µM*

What do the screens show for `CC1=C[C@H]2[C@]3(O)C(C=C(CO)C[C@]2(O)C1=O)[C@@H]1C(C)(C)[C@]1(O)[C@H](O)[C@H]3C` (stereo partly specified)?
GCN5L2 inh: -6%

How did CC(C)(C)c1ccc(-c2n[nH]c(=S)n2CCCN2CCOCC2)cc1 do in these assays?
GCN5L2 inh: 6%; PI5P4Ka inh: 2; HP1b chromo inh: 4%; PLK1 PBD block: -11%; BAZ2B block: -33%; JMJD2A Tudor: 10µM*

Results for C=CCn1c(O)c(C=Nc2ccc(Cc3ccncc3)cc2)c(=O)[nH]c1=S ?
GCN5L2 inh: -10%; PI5P4Ka inh: -15; HP1b chromo inh: 48%; PLK1 PBD block: 3%; BAZ2B block: inconclusive; JMJD2A Tudor: inconclusive

Results for CN(C)c1ccc(Cc2ccc(N(C)C)cc2)cc1 ?
PI5P4Ka inh: 10; HP1b chromo inh: 20µM*; PLK1 PBD block: 5%; JMJD2A Tudor: 25µM*

Results for C[C@@H]1O[C@@H](O[C@H]2CC[C@@H](O[C@H]3[C@H](O)C[C@H](c4ccc5c(c4O)C(=O)C4=C(C5=O)[C@@]5(O)C(=O)C[C@](C)(O[C@H]6CC[C@H](O[C@H]7C=CC(=O)[C@H](C)O7)[C@H](C)O6)C[C@@]5(O)C=C4)O[C@@H]3C)O[C@H]2C)C=CC1=O ?
GCN5L2 inh: -42%

What do the screens show for `CCCC[C@@H](C)[C@@H](OC(=O)C[C@@H](CC(=O)O)C(=O)O)[C@H](C[C@@H](C)CCCCCC[C@@H](O)C[C@H](O)[C@H](C)N)OC(=O)C[C@@H](CC(=O)O)C(=O)O`?
GCN5L2 inh: 39%

Results for CC/C(=C(\c1ccc(O)cc1)c1ccc(OCCN(C)C)cc1)c1ccccc1 ?
GCN5L2 inh: -3%; PI5P4Ka inh: 18; HP1b chromo inh: -21%; PLK1 PBD block: 0%; BAZ2B block: 45µM*; JMJD2A Tudor: 56µM*

How did CCOc1c(Cl)cc(CNCCc2c[nH]c3ccccc23)cc1OC do in these assays?
GCN5L2 inh: -19%; PI5P4Ka inh: 9; HP1b chromo inh: 0%; PLK1 PBD block: 0%; BAZ2B block: inconclusive; JMJD2A Tudor: inconclusive

Results for CCOc1ccc(N)cc1 ?
PI5P4Ka inh: -2; HP1b chromo inh: 15%; PLK1 PBD block: -1%; JMJD2A Tudor: -27%
